# The whole screen tested about 320,000 compounds, of which about 2,100 (0.66%) were called active. Inconclusive results (about 53%) are left out. Calls follow the shape of the dose curve; as a rule, active = well fitted inhibition curve with a large enough effect in the signal ratio, with a control signal flat (not every such curve was filed as active); inconclusive = small, poorly fitted or top-dose-only effect, or effect the other way, or a change in a side signal; inactive = flat fitted curve, though single readings scatter; the % refers to the signal ratio. The entries come from a sample that favours actives as a whole.
# Experiment: qHTS Assay for Lipid Storage Modulators in Drosophila S3 Cells;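 as to cell number change: cells counted by Cell Tracker Red CMTPX staining in the red channel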; as to lipid storage change, negative = inhibition: % is scaled to controls: 0 for no effect and ±100 for the full control effect
# Details: BODIPY lipid droplet fluorescence, 18-24 h, cells fed with added oleic acid; cell number change: measured here: cell count max response; series mostly up to 46.1 µM; lipid storage change, negative = inhibition: at the top concentration
# In short: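 Laser-scanning cytometry quantifies lipid droplet accumulation (500–530 nm total intensity; droplet/cell object ratio) in oleic acid-fed (400 uM added) Drosophila S3 cells treated with a concentration series. 20 uM Triacsin C defined 100% inhibition.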
# Potency is read from the fitted curve at half-maximal effect.
SMILES,"lipid storage change, negative = inhibition",Potency,cell number change [%],outcome
O=C(COc1ccc(F)cc1)NCCCn1ccnc1,–,25.9 µM (active),-6.85,–
COc1ccccc1CN1CC(C(=O)NC2CCOCC2)CCC1=O (stereo unspecified),-8.12% (inactive),–,0.697,–
COc1ccc(CCNS(=O)(=O)c2ccc([N+](=O)[O-])cc2)cc1OC,23.7% (inactive),–,0.785,–
CC(=O)Nc1cccc(C(=O)/C=C/c2ccc(/C=C/C(=O)c3cccc(NC(C)=O)c3)cc2)c1,–,8.2 µM (active),-12.7,–
C[C@H](NC(N)=O)C(=O)Nc1ccc2c(c1)OCO2,-4.55% (inactive),–,-6.18,–
CCCS(=O)(=O)N1CCN(CCCc2ccccc2)CC1,9.48% (inactive),–,6.21,–
Cn1nc(-c2ccc(C(=O)NCCO)cc2)c2ccccc2c1=O,2.9% (inactive),–,-4.78,–
Cc1cc(=O)oc2cc(OCc3ccc(C(=O)OCC(=O)NC4CCS(=O)(=O)C4)cc3)ccc12 (stereo unspecified),–,–,8.28,inactive
O=C(NCc1n[nH]c(=S)n1-c1ccccc1)c1ccc(S(=O)(=O)N2CCCCC2)cc1,-0.121% (inactive),–,–,–
CC(=O)C1=NN(c2ccc(Cl)cc2)C(c2ccc3c(c2)OCO3)N(C(C)=O)N1C (stereo unspecified),10.1% (inactive),–,4.72,–
CCOC(=O)N1CCN(C(=O)c2ccc3nc(N4CCCCC4)sc3c2)CC1,-10.6% (inactive),–,-1.93,–
CC(C)c1cc(C(=O)N2CCCC(C(=O)c3ccc4ccccc4c3)C2)on1 (stereo unspecified),6.79% (inactive),–,–,–
Nc1ncc2c(n1)CCN(c1ccc([N+](=O)[O-])cc1)C2,–,23.1 µM (active),-20.7,–
O=C1OCCC1Sc1nnc(-c2ccc3c(c2)OCO3)o1 (stereo unspecified),5.11% (inactive),–,15.3,–
c1ccc2c(c1)CCc1c(-c3ccncc3)n[nH]c1-2,–,18.4 µM (active),7.47,–
CCCC(C)c1nnc(NC(=O)C2CCCO2)s1 (stereo unspecified),–,–,–,inactive
CN(C)c1ccc(/C=C2\C(=N)N3C(=NC2=O)Sc2cc(S(C)(=O)=O)ccc23)cc1,–,5.8 µM (active),29.8,–
Cc1cccc(N(Cc2cc(=O)[nH]c3ccccc23)C(=O)C(C)C)c1,-11.5% (inactive),–,-7.9,–
COc1cc(C(=O)OCC(=O)N2CCC(Cc3ccccc3)CC2)cc(OC)c1OC,27.5% (inactive),–,–,–
Cc1c(C(=O)N2CCN(CCc3ccccn3)CC2)oc2ccc(F)cc12,-2.08% (inactive),–,0.99,–
COc1ccc(C(CC(=O)O)NS(=O)(=O)c2ccc(C)cc2)cc1OC (stereo unspecified),-9.46% (inactive),–,-5.13,–
CSc1cccc(NC(=O)C2CC(=O)N(Cc3ccccc3)C2)c1 (stereo unspecified),6.25% (inactive),–,8.1,–
O=C(COC(=O)C1CSC2(c3ccc(F)cc3)CCC(=O)N12)NC(=O)NC1CCCC1 (stereo unspecified),-22.5% (inactive),–,8.51,–
Cc1cc(C)cc(N2CC(C(=O)Nc3cc(C)on3)CC2=O)c1 (stereo unspecified),-6.62% (inactive),–,-8.97,–

SMILES,"lipid storage change, negative = inhibition",Potency,cell number change [%],outcome
O=C(NCCO)C(=O)NCC1OCCCN1S(=O)(=O)c1cc(F)ccc1F (stereo unspecified),27.4% (inactive),–,0.587,–
Cc1ccc(SCc2cc(=O)n3[nH]c(C)nc3n2)cc1,–,–,–,inactive
O=C(C1CCN(S(=O)(=O)c2cnc[nH]2)CC1)N1CCN(Cc2ccc3c(c2)OCO3)CC1,–,5.8 µM (active),1.49,–
O=C(c1cc(COc2ccc(F)cc2Cl)on1)N1CCCC(OCc2cccnc2)C1 (stereo unspecified),-18.4% (inactive),–,-4.29,–
CCN(CC)C(=O)CSc1nnc(-c2ccco2)n1Cc1ccco1,13.9% (inactive),–,-5.34,–
S=C1NCN(C2CCCCC2)CN1Cc1ccccc1,5.67% (inactive),–,2.76,–
COc1ccc(/C=N/Nc2nc(-c3cccnc3)nc3ccccc23)cc1OC,-5.18% (inactive),–,-0.944,–
CN(C)c1ccc(C=NCCC2(c3ccccc3)CCOC(C)(C)C2)cc1 (stereo unspecified),–,–,-6.59,inactive
O=C(Nc1ccc2oc(-c3cccnc3)nc2c1)c1ccco1,-15.4% (inactive),–,-3.59,–
O=CN1CCN(C(=O)c2ccccc2Cl)CC1,–,16.4 µM (active),-3.9,–
N#C/C(=C\c1ccccc1Cl)C(=O)Nc1ccccn1,–,25.9 µM (active),7.44,–
CCOC(=O)c1cc(C(=O)NN)c(=O)[nH]c1C,-8.78% (inactive),–,-9.94,–
COc1cc(CC(=O)OCC(=O)Nc2ccc(S(=O)(=O)N3CCCC3)cc2)cc(OC)c1OC,10.3% (inactive),–,-19.3,–
Cc1c(C(=O)O)oc2ccc(S(=O)(=O)N3CC(C)CC(C)C3)cc12 (stereo unspecified),–,–,24.2,inactive
Cc1noc(C)c1CSc1nnc(-c2ccccc2)o1,13.2% (inactive),–,4.76,–
O=C1C(Cl)=C(N2CCCC2)C(=O)N1c1ccccc1F,–,1.46 µM (active),2.93,–
COC(=O)c1ccc(Cl)c(NC(=O)CN2CCOCC2)c1,-3.77% (inactive),–,-12.2,–
Cc1ccc(C(CNC(=O)Nc2cccc(C)c2)N2CCN(C)CC2)cc1 (stereo unspecified),-6.58% (inactive),–,-5.52,–
O=C(C1CCN(S(=O)(=O)N2CCOCC2)CC1)N1CCN(Cc2ccc3c(c2)OCO3)CC1,11.7% (inactive),–,-10.4,–
CCc1noc(C)c1C(=O)Nc1cccc2ncccc12,–,2.31 µM (active),-8.65,–
CC(=O)Nc1ccc(Nc2c([N+](=O)[O-])c(=O)n(-c3ccccc3)c3ccccc23)cc1,2.41% (inactive),–,12.5,–
Cc1nc2sc(C(=O)OCC(=O)N3c4ccccc4CC3C)c(C)c2c(=O)[nH]1 (stereo unspecified),3.61% (inactive),–,19.4,–
CC1(C)CC(=O)C2=C(C1)N=C1SCCC(=O)N1C2c1ccccc1 (stereo unspecified),18.4% (inactive),–,9.02,–
CC(CC(=O)N1CCN(c2ccccc2)CC1)S(=O)(=O)c1ccc2c(c1)NC(=O)CS2 (stereo unspecified),–,–,-1.91,inactive

SMILES,"lipid storage change, negative = inhibition",Potency,cell number change [%],outcome
O=C(CCN1C(=O)/C(=C\c2ccc(F)cc2)SC1=S)Nc1ccccc1,–,–,–,inactive
O=C(O)C1CCCCC1C(=O)NCCc1cccc(Cl)c1 (stereo unspecified),-11.6% (inactive),–,-1.17,–
CN(CC(=O)Nc1ccc(N2CCOCC2)cc1)CC(=O)Nc1ccc(N2CCOCC2)cc1,6.32% (inactive),–,-8.37,–
O=C(c1cccc([N+](=O)[O-])c1)N(c1ccccn1)c1ccccn1,-6.93% (inactive),–,2.68,–
CSc1nsc(SCC(=O)Nc2ccc(C(N)=O)cc2)n1,–,6.51 µM (active),8.7,–
CCCc1nnc(NC(=O)CCS(=O)(=O)c2ccccc2)s1,–,1.46 µM (active),3.42,–
Cc1ccc(C(=O)Nc2onc(C)c2C#N)cc1,–,–,–,inactive
Cc1ccccc1OCC(=O)OCC(=O)N1CCCc2ccccc21,–,–,–,inactive
COc1ccc(NC(=O)c2cc3n(n2)C(C(F)(F)F)CC(c2ccc4c(c2)OCO4)N3)cc1OC (stereo unspecified),–,16.4 µM (active),-18.2,–
O=C(OCCCc1cc2ccccc2c(=O)o1)c1ccc2c(c1)OCO2,0.96% (inactive),–,-12,–
CC1(C)CC2CC(C)(CN2C(=O)c2cccs2)C1 (stereo unspecified),-0.663% (inactive),–,-7.87,–
CC(C)CNC(=O)CC1Nc2ccccc2NC1=O (stereo unspecified),–,10.3 µM (active),-19.4,–
COc1ccc(CNC(=O)c2ccc(N3CCCC3=O)cc2)cc1,25.4% (inactive),–,23.1,–
O=C(Nc1cccc(-c2ccc(F)cc2)c1)C1CCCN(Cc2cccnc2)C1 (stereo unspecified),-8.86% (inactive),–,-21.8,–
O=C(c1cc(-c2ccc(O)cc2)on1)N1CCN(c2ccc(F)cc2)CC1,5.87% (inactive),–,-16.1,–
CC12COC3(C(=O)Nc4ccccc4F)CC1CCC32C (stereo unspecified),0.0813% (inactive),–,-23.5,–
CC1=CC(=Nc2c(C)n(C)n(-c3ccccc3)c2=O)C=CC1=O,-9.72% (inactive),–,4.9,–
Cc1ccc(N(CC(=O)NC2CCCCC2C)S(=O)(=O)c2c(C)nn(C)c2C)cc1 (stereo unspecified),–,25.9 µM (active),-1.91,–
Cc1cc(C)cc(OCCCCCNCCO)c1,-0.724% (inactive),–,-17.6,–
COc1ccc(-c2noc(C3CCCN(C(=O)c4ccc(C)cc4)C3)n2)cc1 (stereo unspecified),4.74% (inactive),–,10.5,–
O=C(CN1C(=O)NC2(CCCCCCC2)C1=O)Nc1ccc(Cl)cc1,26.3% (inactive),–,27.1,–
CCOc1c(N2CC(C)OC(C)C2)c(=O)c1=O (stereo unspecified),-2.8% (inactive),–,-16.5,–
CCOC(=O)CN1NC2(CCCCCCC2)NC1=S,17% (inactive),–,26.5,–
CC(=O)C(Cc1ccccc1)NC(=O)COC(=O)CCN1C(=O)C2CC=CCC2C1=O (stereo unspecified),–,–,7.02,inactive

SMILES,"lipid storage change, negative = inhibition",Potency,cell number change [%],outcome
CC(OC(=O)c1nc(Cl)ccc1Cl)C(=O)Nc1ccccc1F (stereo unspecified),6.47% (inactive),–,-13.3,–
CCOC(=O)c1c(C)n(C)c2cc([N+](=O)[O-])c(O)c([N+](=O)[O-])c12,10.2% (inactive),–,7.01,–
CCc1ccc(NC(=O)[C@H](Cc2ccccc2)NC(=O)C2CCN(C(=O)[C@@H](N)CC(C)C)CC2)cc1,-9.52% (inactive),–,18,–
O=c1c([N+](=O)[O-])c(N2CCOCC2)c2ccccc2n1-c1ccccc1,14.5% (inactive),–,8.53,–
COc1cc(C2CC(=O)Oc3c(C(CCN4CCN(c5ccccc5)CC4)c4ccc(N(C)C)cc4)c(OC)cc(OC)c32)cc(OC)c1OC (stereo unspecified),3.08% (inactive),–,-0.692,–
O=C1/C(=C\c2ccsc2)N2CCC1CC2,-13% (inactive),–,5.98,–
CC1(C)C2CCC(C2)C1(C)NC(=O)CNC1CCCCC1 (stereo unspecified),–,–,–,inactive
O=C(CC1C(=O)NC2CCCCC2N1C(=O)c1ccc(F)cc1)Nc1ccccc1 (stereo unspecified),–,29.1 µM (active),18,–
COC(=O)C(C)Sc1n[nH]c(=S)s1 (stereo unspecified),–,18.4 µM (active),12.5,–
Cc1cccc(OCC(=O)N2CCN(C(=O)c3ccc([N+](=O)[O-])cc3)CC2)c1,9.63% (inactive),–,2.07,–
COc1cccc(CNC(=O)c2ccc(NC(=O)CC3SC(N4CCCCC4)=NC3=O)cc2)c1 (stereo unspecified),-26.4% (inactive),–,11.7,–
CC(=O)N1CCN(C(=S)c2ccc(Cl)cc2)CC1,1.15% (inactive),–,-11.3,–
Cc1c(N)cccc1-c1nc2ccccc2[nH]1,-2.3% (inactive),–,-2.56,–
CC(=O)C1=C(O)C(=O)N(CCc2c[nH]c3ccccc23)C1c1cccc(O)c1 (stereo unspecified),–,20.6 µM (active),-19.8,–
O=C(CS(=O)CC(=O)N(CC(=O)NC1CCCC1)c1ccc2c(c1)OCCO2)Nc1ccc(F)cc1 (stereo unspecified),-7.01% (inactive),–,11.4,–
N/C(=N\OC(=O)c1cccnc1)c1ccccc1Cl,-0.604% (inactive),–,-1.5,–
CCS(=O)(=O)N1Cc2ccccc2CC1C(=O)Nc1ccc(C)cc1 (stereo unspecified),–,–,–,inactive
CCCCNc1c(-c2cccc(SC3CCCCC3)c2)nc2ccc(Cl)cn12,2.09% (inactive),–,5.29,–
Cc1nn(CC(=O)NCc2cccnc2)c(C)c1[N+](=O)[O-],4.48% (inactive),–,15.3,–
COc1cc(NC(=O)c2ccco2)c(C(=O)O)cc1OC,9.63% (inactive),–,5.35,–
O=C1S/C(=C\c2ccccc2)C(=O)N1CC(O)Cn1c2ccccc2c2ccccc21 (stereo unspecified),–,9.2 µM (active),8.53,–
O=C(O)CCC(=O)OCC1CCCO1 (stereo unspecified),–,23.1 µM (active),-20.4,–
CCn1c(NCc2ccco2)nc2c1c(=O)n(C)c(=O)n2C,2.27% (inactive),–,-2.38,–
CC1CC1C(=O)Nc1nc(-c2ccccn2)cs1 (stereo unspecified),–,–,–,inactive

# Reference: PubChem BioAssay AID2685 (National Center for Advancing Translational Sciences (NCATS), 2010)
